Assay results as given in PubChem BioAssay (Tox21).
Inconclusive results are not listed. Activity calls are given as the source filed them. Unless noted, the call rests on the fitted dose curve; in most records, active means well fitted curve in the direction sought with a large enough effect in the repeat runs; inconclusive means weak or mixed curves; inactive means no such curve, though single readings can be large; an effect the other way counts as inactive or inconclusive.

Key:
[1] = qHTS assay to identify small molecule agonists of the TGF-beta/Smad signaling pathway - cell viability counter screen (AID 1346829); further: top concentration of the series differs between compounds; nearly all actives have a fitted effect of over 45% in size
Outline: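 CellTiter-Glo luminescence readout; SBE-bla HEK 293T cells, overnight plating, compound 5 hr at 37 C/5% CO2, then bla substrate 2 hr RT, then CellTiter-Glo 30 min RT.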

[2] = qHTS assay to identify small molecule agonists of the TGF-beta/Smad signaling pathway (AID 1346859; active means well fitted activation curve with a large enough effect in the signal ratio in the repeat runs, not every such curve was filed as active; the % refers to the signal ratio; further: series mostly up to about 77 µM)
Outline: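 Fluorescence (ex 405 nm; em 460 and 530 nm) was read 2 h after LiveBLAzer FRET substrate at RT. The preceding compound treatment of overnight-plated SBE-bla HEK293T cells lasted 5 h at 37 C.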

[3] = target: Thyrotropin-releasing hormone receptor (Homo sapiens) (UniProt P34981); experiment: qHTS assay to identify small molecule antagonists of the thyrotropin-releasing hormone receptor (TRHR) signaling pathway (AID 1346877; active means well fitted inhibition curve with a large enough effect in the repeat runs, not every such curve was filed as active; further: series mostly up to about 51 µM)
Outline: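 Cells (TRHR-HEK293) are plated and kept 18 h at 37 °C/5% CO2. A calcium-sensitive dye is added for 2 h, compound follows for 5 min at room temperature, and TRH is then given at 1 nM final.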

[4] = target: Thyrotropin-releasing hormone receptor (Homo sapiens) (UniProt P34981); experiment: qHTS assay to identify small molecule agonists of the thyrotropin-releasing hormone receptor (TRHR) signaling pathway (AID 1346891; calls by dose curve; further: series mostly up to about 58 µM)
Outline: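 Agonist-mode intracellular calcium readout: kinetic fluorescence over 3 min at 1 s intervals after compound addition to TRHR-HEK293 cells (18 h seeded, 2 h dye-loaded at 37 C). Fifteen concentrations, triplicates.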

[5] = Human pregnane X receptor (PXR) small molecule agonists, qHTS cell viability counter screen (AID 1346977); further: nearly all actives have a fitted effect of over 50% in size
Outline: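 Same-well viability read: CellTiter-Fluor added after 23 hr compound exposure, fluorescence measured 1 hr later. Cells were PXR-Luc HepG2 seeded at 2,000/well in 5% charcoal-stripped FBS medium, rested 5 hr before dosing at 37 C.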

[6] = Caspase-3/7 induction in HepG2 cells by small molecules, qHTS assay (AID 1346978); further: nearly all actives have a fitted effect of over 15% in size
Outline: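 Caspase-3/7 induction was measured by Caspase-Glo 3/7 luminescence (30 min, room temperature) after a 17 hr compound exposure of wild-type HepG2 cells seeded at 2,000 per well and pre-incubated 5 hr.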

[7] = Caspase-3/7 induction in CHO-K1 cells by small molecules, qHTS cell viability counter screen (AID 1346979); further: nearly all actives have a fitted effect of over 35% in size
Outline: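 Cytotoxicity counter screen: CellTiter-Fluor added to compound-treated wild-type CHO-K1 cells at 16 h (37C, 5% CO2), fluorescence measured 1 h later; same wells as caspase-3/7 measurement.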

[8] = Caspase-3/7 induction in CHO-K1 cells by small molecules, qHTS assay (AID 1346980); further: nearly all actives have a fitted effect of over 15% in size
Outline: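 Luminescent Caspase-Glo 3/7 read (30min, room temperature) quantified apoptosis induction. Cells were wild-type CHO-K1, treated with compound for 17hr at 37 C and 5% CO2.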

[9] = Caspase-3/7 induction in HepG2 cells by small molecules, qHTS cell viability counter screen (AID 1346981); further: series mostly up to about 92 µM; nearly all actives have a fitted effect of over 30% in size
Outline: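 Steps: seed 2,000 HepG2 cells per well; incubate 5 hr at 37 C; pin-add compounds in DMSO; incubate 16 hr; add CellTiter-Fluor; after 1 hr at 37 C and 5% CO2, read fluorescence.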

[10] = target: Nuclear receptor subfamily 1 group I member 2 (Homo sapiens) (UniProt O75469); experiment: Human pregnane X receptor (PXR) small molecule agonists, qHTS assay (AID 1346982); further: nearly all actives have a fitted effect of over 35% in size; further: potency means the concentration at half of the fitted maximal effect
Outline: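 Agonist mode qHTS: PXR-Luc HepG2 cells plated 5 hr before DMSO-dissolved compounds were pinned in, cultured 24 hr at 37 C, 5% CO2; ONE-Glo luminescence readout.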

[11] = target: Cytochrome P450 2D6 (Homo sapiens) (UniProt P10635); experiment: Cytochrome P450 Family 2 Subfamily D Member 6 (CYP2D6) small molecule antagonists: luciferase reporter qHTS assay (AID 1671196); further: nearly all actives have a fitted effect of over 50% in size; further: potency means the concentration at half of the fitted maximal effect; on activity change, negative = inhibition: series mostly up to about 120 µM
Outline: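 P450-Glo format: CYP2D6 converts a proluciferin substrate to luciferin in an NADPH-driven reaction lasting 1 h at room temperature. Light output, proportional to CYP2D6 activity, reflects interference by test chemicals.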

[12] = target: Cytochrome P450 2C19 (Homo sapiens) (UniProt P33261); experiment: Cytochrome P450 Family 2 Subfamily C Member 19 (CYP2C19) small molecule antagonists: luciferase reporter qHTS assay (AID 1671197); further: nearly all actives have a fitted effect of over 65% in size; further: potency means the concentration at half of the fitted maximal effect; on activity change, negative = inhibition: series mostly up to about 120 µM
Outline: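 Enzyme-substrate mix with proluciferin substrate (P450-Glo CYP2C19 system) preincubated with compounds 10 min at room temperature; NADPH regeneration solution added, 37C for 1 h; detection reagent stops reaction, luminescence read after 20 min. Ketoconazole positive control.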

[13] = target: Cytochrome P450 2C9 (Homo sapiens) (UniProt P11712); experiment: Cytochrome P450 Family 2 Subfamily C Member 9 (CYP2C9) small molecule antagonists: luciferase reporter qHTS assay (AID 1671198); further: nearly all actives have a fitted effect of over 50% in size; further: potency means the concentration at half of the fitted maximal effect; on activity change, negative = inhibition: series mostly up to about 120 µM
Outline: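 Enzyme-substrate mix preincubated with compound 10 min at room temperature; reaction started with NADPH regeneration solution, 1 h 37C. Luminescent luciferin product read after 20 min detection reagent.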

[14] = target: Cytochrome P450 1A2 (Homo sapiens) (UniProt P05177); experiment: Cytochrome P450 Family 1 Subfamily A Member 2 (CYP1A2) small molecule antagonists: luciferase reporter qHTS assay (AID 1671199); further: nearly all actives have a fitted effect of over 50% in size; further: potency means the concentration at half of the fitted maximal effect; on activity change, negative = inhibition: series mostly up to about 120 µM
Outline: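 Inhibition of CYP1A2 conversion of proluciferin to luciferin, detected by luminescence. Reaction run 1 h at room temperature with NADPH regeneration after brief compound preincubation.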

[15] = target: Voltage-gated inwardly rectifying potassium channel KCNH2 (Homo sapiens) (UniProt Q12809); experiment: Human Ether-a-go-go-Related Gene (hERG) channel small molecule antagonists: fluorescence cell-based qHTS assay (AID 1671200)
Outline: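 Thallium flux as potassium surrogate: FluxOR II dye loaded 1 h at room temperature into hERG-expressing U2OS cells, then stimulus buffer added after 10 min. Kinetic 480 nm excitation/540 nm emission read, 2 min.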

[16] = target: Cytochrome P450 3A4 (Homo sapiens) (UniProt P08684); experiment: Cytochrome P450 Family 3 Subfamily A Member 4 (CYP3A4) small molecule antagonists: luciferase reporter qHTS assay (AID 1671201); further: nearly all actives have a fitted effect of over 50% in size; further: potency means the concentration at half of the fitted maximal effect; on activity change, negative = inhibition: series mostly up to about 120 µM
Outline: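 Recombinant human CYP3A4 converts a proluciferin substrate to luciferin over 1 h at room temperature after NADPH regeneration solution is added (compound preincubated 10 min); detection reagent stops reaction, luminescence read 20 min later as relative units.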

[17] = target: Nuclear receptor subfamily 1 group I member 2 (Rattus norvegicus) (UniProt Q9R1A7); experiment: Rat pregnane X receptor (rPXR) activation by small molecules, qHTS assay (AID 1346983); conditions: rPXR luciferase reporter cells, One-Glo luminescence, 24 h; hits give high values; further: nearly all actives have a fitted effect of over 20% in size
Outline: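 Luminescent readout (One-Glo luciferase, 30 min room temperature) followed 24 hr compound treatment at 37 C of rPXR cells plated 2,000 per well and preincubated 5hr; qHTS format with compounds delivered in DMSO.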

[18] = target: Nuclear receptor subfamily 1 group I member 2 (Homo sapiens) (UniProt O75469); experiment: Human pregnane X receptor (PXR) activation by small molecules, qHTS assay (AID 1346985); further: nearly all actives have a fitted effect of over 40% in size
Outline: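 DPX-2 cells (HepG2 co-transfected with a PXR response element and a CYP3A4-promoter luciferase construct) were seeded at 2,000 per well, rested 5 hr at 37C, then exposed to DMSO-dissolved compounds for 24 hr. Activation was read as luciferase luminescence.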

[19] = target: Nuclear receptor subfamily 1 group I member 2 (Homo sapiens) (UniProt O75469); experiment: CYP3A4 induction through human pregnane X receptor (PXR) by small molecules, qHTS assay (AID 1346984); further: nearly all actives have a fitted effect of over 40% in size
Outline: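 Steps: seed DPX-2 cells, 5 hr at 37C; pin-transfer compounds; 24 hr at 37C; add Luciferin-IPA (3uM final), 3 hr at 37C; add One-Glo, 30 min RT; read luminescence.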
On the % scale 0 is the no-effect control and ±100 the full control effect.

Sequence of Voltage-gated inwardly rectifying potassium channel KCNH2 (Homo sapiens) (Q12809 whole entry, looked up): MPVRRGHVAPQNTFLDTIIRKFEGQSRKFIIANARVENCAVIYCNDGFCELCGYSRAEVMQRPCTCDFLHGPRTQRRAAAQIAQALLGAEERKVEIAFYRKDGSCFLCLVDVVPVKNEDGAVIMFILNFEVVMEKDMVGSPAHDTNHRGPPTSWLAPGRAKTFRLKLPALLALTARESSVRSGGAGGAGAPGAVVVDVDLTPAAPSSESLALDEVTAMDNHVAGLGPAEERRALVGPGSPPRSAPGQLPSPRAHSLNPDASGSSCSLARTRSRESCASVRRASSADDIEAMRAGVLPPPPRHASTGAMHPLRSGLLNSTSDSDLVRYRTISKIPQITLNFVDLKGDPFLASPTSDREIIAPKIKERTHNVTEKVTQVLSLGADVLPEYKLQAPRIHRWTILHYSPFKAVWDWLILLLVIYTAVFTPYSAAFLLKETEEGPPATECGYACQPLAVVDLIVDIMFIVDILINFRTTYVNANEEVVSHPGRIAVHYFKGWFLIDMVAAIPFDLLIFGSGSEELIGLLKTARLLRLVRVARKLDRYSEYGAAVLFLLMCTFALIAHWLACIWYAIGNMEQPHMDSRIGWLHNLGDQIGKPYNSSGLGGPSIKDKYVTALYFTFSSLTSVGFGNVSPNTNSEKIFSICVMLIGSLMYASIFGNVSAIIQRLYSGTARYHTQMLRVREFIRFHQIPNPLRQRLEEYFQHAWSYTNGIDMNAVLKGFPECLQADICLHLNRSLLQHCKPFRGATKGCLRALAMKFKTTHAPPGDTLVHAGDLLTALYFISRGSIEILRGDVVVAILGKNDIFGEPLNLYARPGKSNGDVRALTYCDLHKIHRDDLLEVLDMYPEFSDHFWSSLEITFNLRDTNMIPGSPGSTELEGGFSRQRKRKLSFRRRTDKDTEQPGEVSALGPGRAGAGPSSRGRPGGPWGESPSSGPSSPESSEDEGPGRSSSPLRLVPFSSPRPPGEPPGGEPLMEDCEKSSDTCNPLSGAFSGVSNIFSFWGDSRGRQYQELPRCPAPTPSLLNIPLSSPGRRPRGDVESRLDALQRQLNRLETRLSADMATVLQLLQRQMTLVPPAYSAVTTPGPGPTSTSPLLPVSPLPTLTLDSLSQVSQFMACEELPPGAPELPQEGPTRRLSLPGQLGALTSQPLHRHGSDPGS
Sequence of Cytochrome P450 3A4 (Homo sapiens) (P08684 whole entry, looked up): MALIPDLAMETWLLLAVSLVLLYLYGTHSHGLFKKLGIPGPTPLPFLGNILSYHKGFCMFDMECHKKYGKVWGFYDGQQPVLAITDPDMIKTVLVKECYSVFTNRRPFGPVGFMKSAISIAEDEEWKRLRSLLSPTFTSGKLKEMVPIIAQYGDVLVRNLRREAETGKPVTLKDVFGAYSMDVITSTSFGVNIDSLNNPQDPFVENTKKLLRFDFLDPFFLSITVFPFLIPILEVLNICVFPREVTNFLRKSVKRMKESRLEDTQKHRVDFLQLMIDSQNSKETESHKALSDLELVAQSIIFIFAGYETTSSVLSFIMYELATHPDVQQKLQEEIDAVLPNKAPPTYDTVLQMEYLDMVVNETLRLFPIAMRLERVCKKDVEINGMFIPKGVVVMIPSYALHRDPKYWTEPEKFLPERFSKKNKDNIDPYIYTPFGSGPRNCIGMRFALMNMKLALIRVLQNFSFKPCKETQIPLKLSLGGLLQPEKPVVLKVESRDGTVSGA
Sequence of Cytochrome P450 2C9 (Homo sapiens) (P11712 whole entry, looked up): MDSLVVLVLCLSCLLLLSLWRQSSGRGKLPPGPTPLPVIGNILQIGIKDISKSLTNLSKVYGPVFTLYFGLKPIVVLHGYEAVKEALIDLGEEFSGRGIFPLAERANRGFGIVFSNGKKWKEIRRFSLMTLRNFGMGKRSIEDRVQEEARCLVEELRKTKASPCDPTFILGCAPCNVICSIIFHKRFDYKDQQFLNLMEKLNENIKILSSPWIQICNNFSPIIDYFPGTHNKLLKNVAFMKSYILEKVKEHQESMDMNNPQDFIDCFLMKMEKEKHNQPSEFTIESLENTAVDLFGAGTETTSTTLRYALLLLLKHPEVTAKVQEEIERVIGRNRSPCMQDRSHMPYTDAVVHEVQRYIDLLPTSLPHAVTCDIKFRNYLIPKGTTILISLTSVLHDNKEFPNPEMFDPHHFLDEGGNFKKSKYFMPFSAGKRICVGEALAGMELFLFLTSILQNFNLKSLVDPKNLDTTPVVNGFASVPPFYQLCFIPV
Sequence of Cytochrome P450 1A2 (Homo sapiens) (P05177 whole entry, looked up): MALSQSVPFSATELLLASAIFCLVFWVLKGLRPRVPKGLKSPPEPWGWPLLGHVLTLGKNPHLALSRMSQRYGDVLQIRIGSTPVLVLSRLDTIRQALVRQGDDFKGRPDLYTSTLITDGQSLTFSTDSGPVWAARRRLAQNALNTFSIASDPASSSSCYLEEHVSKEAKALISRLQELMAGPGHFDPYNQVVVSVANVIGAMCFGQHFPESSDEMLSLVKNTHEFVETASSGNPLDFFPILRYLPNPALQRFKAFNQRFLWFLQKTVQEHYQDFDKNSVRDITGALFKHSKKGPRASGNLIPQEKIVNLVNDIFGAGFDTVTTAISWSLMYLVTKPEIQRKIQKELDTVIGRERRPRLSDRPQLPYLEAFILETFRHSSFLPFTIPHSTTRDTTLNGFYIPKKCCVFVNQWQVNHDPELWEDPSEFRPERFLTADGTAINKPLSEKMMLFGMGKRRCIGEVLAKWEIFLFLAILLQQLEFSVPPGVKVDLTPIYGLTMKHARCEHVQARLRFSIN
Sequence of Thyrotropin-releasing hormone receptor (Homo sapiens) (P34981 whole entry, looked up): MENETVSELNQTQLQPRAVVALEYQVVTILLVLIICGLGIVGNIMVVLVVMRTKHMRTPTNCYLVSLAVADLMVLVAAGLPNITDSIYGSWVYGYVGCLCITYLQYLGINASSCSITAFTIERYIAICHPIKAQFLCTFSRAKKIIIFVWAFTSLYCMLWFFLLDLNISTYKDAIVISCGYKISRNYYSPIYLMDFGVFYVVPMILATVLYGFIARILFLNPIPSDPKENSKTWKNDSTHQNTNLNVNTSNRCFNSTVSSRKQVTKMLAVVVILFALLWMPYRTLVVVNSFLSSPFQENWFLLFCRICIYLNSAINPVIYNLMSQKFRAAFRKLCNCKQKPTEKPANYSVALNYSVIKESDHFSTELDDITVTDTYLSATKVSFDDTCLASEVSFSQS
Sequence of Cytochrome P450 2D6 (Homo sapiens) (P10635 whole entry, looked up): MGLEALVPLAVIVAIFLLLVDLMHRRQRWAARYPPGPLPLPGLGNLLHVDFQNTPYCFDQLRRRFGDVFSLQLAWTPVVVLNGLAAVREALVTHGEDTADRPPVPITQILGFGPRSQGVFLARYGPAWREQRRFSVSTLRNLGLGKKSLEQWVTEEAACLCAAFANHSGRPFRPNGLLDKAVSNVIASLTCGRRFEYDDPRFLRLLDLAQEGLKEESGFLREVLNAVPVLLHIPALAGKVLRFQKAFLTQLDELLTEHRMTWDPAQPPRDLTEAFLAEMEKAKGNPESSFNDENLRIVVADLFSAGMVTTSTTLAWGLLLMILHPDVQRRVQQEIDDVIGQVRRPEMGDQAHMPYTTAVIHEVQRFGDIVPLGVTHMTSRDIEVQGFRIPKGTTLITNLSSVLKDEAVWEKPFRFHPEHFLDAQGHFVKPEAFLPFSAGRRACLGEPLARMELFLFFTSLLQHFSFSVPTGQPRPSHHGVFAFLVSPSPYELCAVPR
Sequence of Nuclear receptor subfamily 1 group I member 2 (Homo sapiens) (O75469 whole entry, looked up): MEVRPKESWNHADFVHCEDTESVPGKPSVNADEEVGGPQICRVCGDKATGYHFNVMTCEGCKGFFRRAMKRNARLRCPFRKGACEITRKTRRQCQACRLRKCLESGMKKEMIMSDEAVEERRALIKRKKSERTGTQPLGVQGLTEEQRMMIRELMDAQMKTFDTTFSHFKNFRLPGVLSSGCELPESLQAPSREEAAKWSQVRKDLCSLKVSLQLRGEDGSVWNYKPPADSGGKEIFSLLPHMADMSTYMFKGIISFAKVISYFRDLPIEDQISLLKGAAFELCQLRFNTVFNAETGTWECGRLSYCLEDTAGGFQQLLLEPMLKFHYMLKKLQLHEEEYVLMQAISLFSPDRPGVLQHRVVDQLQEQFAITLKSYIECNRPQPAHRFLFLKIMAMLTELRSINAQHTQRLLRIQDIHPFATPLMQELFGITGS
Sequence of Cytochrome P450 2C19 (Homo sapiens) (P33261 whole entry, looked up): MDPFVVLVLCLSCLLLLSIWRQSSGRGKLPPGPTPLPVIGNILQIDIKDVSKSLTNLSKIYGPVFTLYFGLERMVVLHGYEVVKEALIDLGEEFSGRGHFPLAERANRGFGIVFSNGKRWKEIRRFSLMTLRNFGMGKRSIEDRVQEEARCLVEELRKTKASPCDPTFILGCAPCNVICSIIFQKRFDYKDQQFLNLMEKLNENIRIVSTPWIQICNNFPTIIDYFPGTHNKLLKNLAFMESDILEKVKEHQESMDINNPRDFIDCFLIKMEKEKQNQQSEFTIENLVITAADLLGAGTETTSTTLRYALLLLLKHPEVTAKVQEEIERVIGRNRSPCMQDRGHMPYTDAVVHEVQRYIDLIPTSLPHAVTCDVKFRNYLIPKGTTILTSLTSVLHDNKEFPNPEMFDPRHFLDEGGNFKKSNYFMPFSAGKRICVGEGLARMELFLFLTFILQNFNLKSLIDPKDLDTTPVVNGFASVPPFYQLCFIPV
Sequence of Nuclear receptor subfamily 1 group I member 2 (Rattus norvegicus) (Q9R1A7 whole entry, looked up): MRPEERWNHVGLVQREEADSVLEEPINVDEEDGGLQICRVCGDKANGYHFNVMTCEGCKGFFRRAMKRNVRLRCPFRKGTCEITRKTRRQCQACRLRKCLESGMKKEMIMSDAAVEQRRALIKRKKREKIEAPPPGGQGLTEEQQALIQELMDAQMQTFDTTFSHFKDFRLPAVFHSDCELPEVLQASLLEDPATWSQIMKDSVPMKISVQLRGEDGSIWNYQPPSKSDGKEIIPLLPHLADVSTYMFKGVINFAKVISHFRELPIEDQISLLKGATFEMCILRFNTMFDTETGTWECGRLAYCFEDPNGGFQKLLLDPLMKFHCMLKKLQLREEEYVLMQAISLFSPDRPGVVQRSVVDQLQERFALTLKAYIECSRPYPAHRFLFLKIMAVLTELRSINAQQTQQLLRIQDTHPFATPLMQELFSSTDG

O=C(O)CSCC(=O)NC1CCSC1=O (configuration not stated)
inactive: outcome [1] | outcome [2] | outcome [3] | outcome [4] | outcome [5] | outcome [6] | Potency [7] | outcome [8] | outcome [9] | Potency [10] | Potency [11] | Potency [12] | Potency [13] | Potency [14] | Potency [15] | Potency [16]

CC(=O)C(C)O (configuration not stated)
inactive: outcome [1] | outcome [2] | outcome [3] | outcome [4] | outcome [5] | outcome [6] | Potency [7] | outcome [8] | outcome [9] | Potency [10] | Potency [11] | Potency [12] | Potency [13] | Potency [14] | Potency [15]

C=CCOC(=O)CCCCCC
inactive: outcome [1] | outcome [2] | outcome [3] | outcome [4] | outcome [5] | outcome [6] | Potency [7] | outcome [8] | outcome [9] | Potency [10] | Potency [11] | Potency [12] | Potency [13] | Potency [14] | Potency [15] | Potency [16]

N[C@@H](Cc1ccc(O)cc1)C(=O)O
inactive: activity change, negative = cytotoxicity [1] 9.15% [at 6.97 µM] | activation [2] 4.2% [at 6.97 µM] | activity, negative = inhibition [3] -2.4% [at 4.65 µM] | activation [4] -0.36% [at 5.23 µM] | activity change, negative = cytotoxicity [5] -1.74% [at 8.39 µM] | caspase activation [6] -1.72% [at 8.39 µM] | activity change, negative = cytotoxicity [7] 1.62% [at 8.39 µM] | caspase-3/7 activation [8] -1.08% [at 8.39 µM] | activity change, negative = cytotoxicity [9] -1.35% [at 8.39 µM] | activation [10] -5.23% [at 8.39 µM] | max activation [17] 3.66% | Potency [18]

Cc1ccc2c(c1)C(=O)c1ccccc1C2=O
inactive: outcome [1] | outcome [2] | outcome [3] | outcome [4] | outcome [5] | outcome [6] | Potency [7] | outcome [8] | outcome [9] | Potency [15]
active: Potency [10] 15.3 µM | Potency [11] 28.2 µM | Potency [12] 11.2 µM | Potency [13] 12.6 µM | Potency [14] 8.91 µM | Potency [16] 7.07 µM

C[C@]12CCC(=O)C=C1CC[C@H]1[C@@H]3CC[C@](O)(C(=O)CO)[C@@]3(C)C[C@H](O)[C@@]12F
inactive: outcome [1] | outcome [2] | outcome [3] | outcome [4] | outcome [5] | outcome [6] | Potency [7] | outcome [8] | outcome [9] | Potency [10] | Potency [19] | Potency [18] | Potency [11] | Potency [12] | Potency [14] | Potency [15]

CCCCCCCCCCCCCCCCCCOCCO
active: Potency [14] 7.12 µM
inactive: activity change, negative = cytotoxicity [1] -6.94% [at 15.8 µM] | activation [2] -0.657% [at 15.8 µM] | activity, negative = inhibition [3] 2.83% [at 10.5 µM] | activation [4] -0.279% [at 11.8 µM] | activity change, negative = cytotoxicity [5] 5.85% [at 19 µM] | caspase activation [6] 0.0407% [at 19 µM] | activity change, negative = cytotoxicity [7] -0.155% [at 19 µM] | caspase-3/7 activation [8] -1.25% [at 19 µM] | activity change, negative = cytotoxicity [9] 7.52% [at 19 µM] | activation [10] 0.259% [at 19 µM] | activity change, negative = inhibition [11] -7.3% [at 23.6 µM] | activity change, negative = inhibition [12] 7.26% [at 23.6 µM] | activity change, negative = inhibition [13] -10.3% [at 23.6 µM] | activity change, negative = inhibition [15] 3.84% [at 15.8 µM] | activity change, negative = inhibition [16] 11.9% [at 23.6 µM]
